Assay outcomes: PubChem, National Center for Advancing Translational Sciences (NCATS)
An excerpt weighted towards active compounds, which were near 1.8% of everything screened.
GLP-1R inv ag: GLP-1 receptor (human) inverse agonism. P43220. HEK293 GLP-1R CRE-luciferase, luminescence, 24 h; GLP-1R form is constitutively active. Potency, µM (highest dose often 38.3 µM), for the others: top-dose activity change, negative = inhibition, most hits filed as inhibitors. 1.6% of 410,000 active. AID 624417; also: potency is read from the fitted curve at half-maximal effect; % is scaled to controls: 0 for no effect and ±100 for the full control effect; nearly all actives have a fitted effect of over 55% in size
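HEK293 cells stably co-expressing constitutively active GLP-1R and a cAMP-responsive luciferase reporter were seeded in DMEM with 10% Nu serum, given compounds after 12 h, and incubated 24 h at 37 deg C. Luminescence was then read.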
PTHR1 ag: PTHR1 (human) receptor agonism; HEK293 GP2 PTHR1 cells, GloSensor cAMP luminescence, 1 h; 0.075% of 410,000 active; Potency, µM (titrated, usually from 115 µM), for the others: at the highest dose activation, usual class: activators; Q03431; also: potency is read from the fitted curve at half-maximal effect; nearly all actives have a fitted effect of over 55% in size
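HEK-293-derived GP2 cells expressing PTHR1 and a GloSensor cAMP reporter, 3,000/well, plated overnight, given luciferin plus IBMX (each 0.5 mM as added) for 1 h at 37 °C, then compound for 1 h at 37 °C. Luminescence was read after 15 min at room temperature.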
TSHR antag: antagonists of human thyroid stimulating hormone receptor; TSHR-expressing cells, TSH-stimulated cAMP HTRF, 2 h; stronger effect = lower value; 0.2% of 330,000 active; activity change, negative = inhibition, % at 11.5 µM; P16473; AID 504810;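 active = activity change below a set negative limit, meaning inhibition stronger than a set level, cut at about -70% in these data; inconclusive = activity change between two set negative limits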; also: % is scaled to controls: 0 for no effect and ±100 for the full control effect
Target sequence (P16473 whole entry, looked up): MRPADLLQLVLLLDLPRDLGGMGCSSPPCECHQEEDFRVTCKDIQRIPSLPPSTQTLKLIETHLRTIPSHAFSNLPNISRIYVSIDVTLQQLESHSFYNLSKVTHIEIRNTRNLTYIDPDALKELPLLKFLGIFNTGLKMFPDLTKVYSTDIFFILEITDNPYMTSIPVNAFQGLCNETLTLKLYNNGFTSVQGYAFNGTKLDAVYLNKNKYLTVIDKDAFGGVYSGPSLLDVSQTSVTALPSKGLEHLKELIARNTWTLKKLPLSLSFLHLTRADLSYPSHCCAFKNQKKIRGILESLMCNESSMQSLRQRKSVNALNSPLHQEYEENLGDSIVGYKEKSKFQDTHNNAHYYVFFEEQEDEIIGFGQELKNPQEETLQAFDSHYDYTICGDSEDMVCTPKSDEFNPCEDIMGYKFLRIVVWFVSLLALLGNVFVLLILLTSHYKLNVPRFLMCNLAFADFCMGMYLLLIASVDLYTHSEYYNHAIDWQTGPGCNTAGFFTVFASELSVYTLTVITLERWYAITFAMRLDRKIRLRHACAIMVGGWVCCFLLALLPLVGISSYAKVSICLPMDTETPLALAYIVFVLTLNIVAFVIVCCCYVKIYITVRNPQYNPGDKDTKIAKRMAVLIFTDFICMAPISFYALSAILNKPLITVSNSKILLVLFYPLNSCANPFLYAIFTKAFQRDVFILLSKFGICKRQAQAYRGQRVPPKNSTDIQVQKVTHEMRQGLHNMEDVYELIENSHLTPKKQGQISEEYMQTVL
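Read-out is FRET at 665 nm (cryptate excitation 337 nm) from a cryptate-tagged anti-cAMP antibody, competed by cell cAMP against cAMP-d2. Compounds are tested on freshly harvested TSHR cells challenged with 4nM TSH (EC80) for 2 hours at 37 deg C.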
HEK293 tox: cytotoxicity counter-screen for GLP-1 receptor inverse agonists; AID 624418; 0.13% of 410,000 active; Potency, µM (series often up to 38.3 µM), inactives show top-dose activity change, negative = inhibition, usual class: inhibitors; HEK293 cAMP-luciferase reporter cells, luminescence, 24 h;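 also: loss of luciferase light is scored as toxicity; potency is read from the fitted curve at half-maximal effect; % is scaled to controls: 0 for no effect and ±100 for the full control effect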
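Here, cytotoxicity is scored as loss of luminescence. The MLSMR collection was tested on cells seeded in medium containing 10% Nu serum, with a 24 hr compound exposure preceded by 12 hours of culture.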
GLP1R ag: GLP-1 receptor (human) agonism. P43220. 0.007% of 380,000 active. Potency, µM (top dose mostly 45.6 µM), for the others: top-dose activation, usual class: activators. HEK293 GLP-1R CRE-luciferase, luminescence, 4-6 h; cells express a hypersensitive GLP-1R form; also: potency is read from the fitted curve at half-maximal effect; % of control where 0% means no effect
An asterisk follows results filed as active; i = inactive; ? = inconclusive; . = no result given; ! = repeats disagree; [ ] = another dose, or the depositor's remark. Unless noted, calls follow the shape of the dose curve; as a rule, active = well fitted curve in the direction sought with a large enough effect; inconclusive = small, poorly fitted or top-dose-only effect, or another doubt; inactive = no such curve, though single readings can be large; an effect the other way counts as inactive or inconclusive.

SMILES	GLP-1R inv ag	PTHR1 ag	TSHR antag	HEK293 tox	GLP1R ag
Cc1ccc(NCc2cccn2-c2nnc(N3CCC(C(=O)NCCc4ccccc4)CC3)s2)cc1	?	-13%	.	-18%	.
NC(=S)N/N=C/c1ccccc1OCCSc1ccc(Cl)cc1	2.8µM*	-20%	-38	3.2µM*	0%
COc1cccc(C(=O)Nn2c(-c3cccs3)nc3ccccc3c2=O)c1OC	-30%	-12%	-8	-9%	10%
Cc1c(C(=O)NNc2c(Cl)cccc2Cl)n(C)oc1=O	3.5µM*	i	-1	-19%	-6%
O=S(=O)(NC1c2cccc3cccc(c23)C1N1CCN(CCO)CC1)c1ccccc1 (centres undefined)	?	-11%[57.5 µM]	-3	?	-18%
Cc1ccc(S(=O)(=O)N2CCOCC2)cc1NC(=O)CNC(C)c1ccccc1 (centres undefined)	-14%	-32%	11	-2%	-6%
COc1ccccc1N(Cc1ccccc1)S(=O)(=O)c1cccc(C(=O)O)c1	-8%	i	0	0%	-1%
CCn1c(C(=O)N2CCC(C(=O)NCCc3ccc(OC)cc3OC)CC2)cc2sccc21	-10%	-79%	.	0%	.
Cc1[nH]c2ccccc2c1/C=N/Nc1ccc([N+](=O)[O-])cc1	2.8µM*	-5%	28	?	4%
CC(C(=O)Nc1ccccc1C(F)(F)F)n1nc(-c2ccccc2)c2c(c1=O)CCCC2 (centres undefined)	?	i	.	-7%	.
O=C(CSC1=Nc2ccccc2N=C(c2ccc(F)cc2)C1)Nc1ccc(Cl)cc1	2%	-4%	.	4%	0%
c1ccc(OCCNc2nc(NCC3CC3)nc3ccsc23)cc1	8.9µM*	-44%	.	-10%	-2%
COc1ccc(-c2onc(C)c2C)cc1S(=O)(=O)NCC1CCN(Cc2ccccc2F)CC1	-20%	i	.	-3%	.
COc1ccc2c(c1)c(CC(=O)Nc1ccccc1OC)c(C)n2C(=O)c1ccc(Cl)cc1	10µM*	-7%	-13	6%	15%
CCOc1ccc(CCNC(=O)c2c(C)oc3ncn(CC(C)C)c(=O)c23)cc1	11%	i	.	2%	.
C(=N\N1CCN(Cc2cccc3ccccc23)CC1)/c1cccnc1	0%	-47%	-82*	-11%	-6%
C=C(NCc1ccccc1)c1ccccc1O	.	.	.	.	10%
NS(=O)(=O)c1ccc(CCNc2nc3c(-c4cccc(F)c4)nnn3c3ccc(Cl)cc23)cc1	5%	-5%	.	0%	5%
CC(C)C(c1nnnn1CC1CCCO1)N1CCN(Cc2ccc3c(c2)OCO3)CC1 (centres undefined)	7%	i	7	-2%	-7%
COc1ccc(CNC(=O)c2ccc(NC(=O)N3CCCCc4ccccc43)cc2)c(OC)c1	11µM*	i	.	9%	.
COc1cc(NC(=O)c2ccccc2)c(OC)cc1NC(=O)CN1CCCCC1	5µM*	-1%	7	-5%	?
O=C(NCC(c1ccccc1)c1ccccc1)c1nn(-c2ccccc2Cl)nc1CO	?	-12%	.	-13%	.
Cc1ccc(OCC(=O)NNC(=O)C(C)Sc2ncnc3sc(C)c(C)c23)cc1 (centres undefined)	0%	-19%[57.5 µM]	-14	2%	5%
O=C(Nc1nc2cc3c(cc2s1)OCCO3)c1cccc(N2C(=O)CCC2=O)c1	?	-95%	3	1%	-2%
CCOc1ccccc1N1CCN(c2nc3ccccc3nc2C(C#N)C(=O)OC(C)C)CC1 (centres undefined)	5µM*	-10%	-5	-10%	2%
SMILES	GLP-1R inv ag	PTHR1 ag	TSHR antag	HEK293 tox	GLP1R ag
CCCCN(c1nc2ccccc2nc1Cl)S(=O)(=O)c1ccc(C)cc1	10µM*	-25%	7	0%	16%
Cc1ccc(Nc2nc(NCc3ccco3)c3ccccc3n2)cc1	2.5µM*	-32%	-28	?	4%
COc1ccc(/C=C/c2ccc3cccc(O)c3n2)c(OC)c1OC	2.5µM*	-26%	-4	-21%	-4%
COc1ccc(C)cc1NS(=O)(=O)c1ccc2c(c1)[C@H]1C=CC[C@H]1[C@@H](c1cccc(Cl)c1)N2	?	-10%	.	11%	.
O=C(C1CCN(S(=O)(=O)Cc2ccccc2)CC1)N1CCN(c2ccc(F)cc2)CC1	0%	-13%	.	3%	.
COC(=O)c1c(NC(=O)CSc2nnnn2-c2ccccc2)sc2c1CCC(C(C)(C)C)C2 (centres undefined)	5.6µM*	i	22	0%	0%
COc1ccc(OC)c(CNC(=O)Cc2ccc(NC(=O)N3CCCCc4ccccc43)cc2)c1	-25%	-9%	.	-1%	.
CCCCn1c(N)c(N(CCOC)C(=O)CN(C)CC(=O)Nc2ccc(Cl)c(Cl)c2)c(=O)[nH]c1=O	?	50µM*	-7	-7%	-3%
[O-]/C(=C(\C(=S)Nc1ccc(SC(F)F)cc1)[n+]1cccc(CO)c1)c1ccc(Cl)s1	5µM*	-10%	-10	?	10%
O=C(Nc1ccccc1)c1ccccc1Oc1ccc(C(F)(F)F)cc1[N+](=O)[O-]	?	i	48	16%	-8%
COc1ccccc1CCNC(=O)c1cc2c(=O)n3cccc(C)c3nc2n1C	-4%	-5%	.	-2%	.
Cc1c(C(=O)N2CCN(C(c3ccccc3)c3ccccc3)CC2)oc2ccccc12	4.5µM*	-15%	-26	19%	-7%
CCc1ccc(-c2cc(C)no2)cc1S(=O)(=O)N1CCN(c2ccccc2OC)CC1	4.5µM*	i	-7	-2%	-1%
O=C1NN=C(c2ccccc2)CC1c1ccc(Cl)cc1Cl (centres undefined)	7.9µM*	i	-7	-7%	12%
O=C(Cn1ncc(Cl)c(Cl)c1=O)c1ccc(Cl)cc1	-82%	-18%	-23	10µM*	-17%
COc1ccc(C2C(=O)N(C3CCCCC3)CC(=O)N2CCc2ccc(OC)c(OC)c2)cc1 (centres undefined)	6%	6%	.	-2%	.
CC(C)c1ccccc1OCC(=O)NC1CCCc2ccccc21 (centres undefined)	?	i	-3	0%[1.53 µM]	9%
CCc1ccc(-n2nc(C)c3c(C(=O)Nc4cccc(C(F)(F)F)c4)cc(C)nc32)cc1	2.2µM*	-43%	.	-27%	.
CCCCC(O)(c1ccc(F)cc1)C(CN1CCOCC1)c1ccc(Cl)cc1 (centres undefined)	2.8µM*	-4%	3	-17%	-1%
CCSc1nc2ccccc2c(OCc2ccc(Cl)cc2)c1C(=O)OC	22µM*	i	.	4%	.
CSCCC(NC(=O)c1ccccc1)C(=O)N1CC=C(c2ccccc2)CC1 (centres undefined)	10µM*	-27%	0	-22%	-3%
CN(C)CCNC(=O)c1ccccc1-c1ccccc1	0%	-1%[57.5 µM]	2	-7%	-2%
CCOC(=O)NNc1ccc(N(CC)CC(C)O)nn1 (centres undefined)	.	.	.	.	-2%
O=C(Cn1ncc2c([nH]c3ccccc32)c1=O)Nc1cc(F)ccc1F	6%	i	.	-4%	.
N#Cc1c(-c2ccccc2)c(-c2ccccc2)nn(CC(=O)NNC(=O)Nc2ccc(Cl)cc2)c1=O	10µM*	15%	-10	-22%	5%
